# Test results reported in PubChem BioAssay (Tox21).
# Values without a mark were called inactive. Records with an inconclusive call do not appear. Where a call stands in place of a potency, no number is given. The source made the active and inactive calls. Unless noted, calls come from the whole dose curve; as a rule, active = well fitted curve in the direction sought with a large enough effect in the repeat runs; inconclusive = weak or mixed curves; inactive = no such curve, though single readings can be large; an effect the other way counts as inactive or inconclusive.
# Legend:
# [1] = qHTS assay to identify small molecule agonists of H2AX (AID 1224845; active = well fitted activation curve with a large enough effect in the signal ratio in the repeat runs, not every such curve was filed as active; the % refers to the signal ratio)
# Outline: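 Phospho-H2AX Ser139 measured by HTRF (ex 320 nm; em 665 and 620 nm) after 24 hr antibody incubation. Compounds, 15 concentrations, 0.76% DMSO, were applied to CHO-K1 cells for 3hr at 37C before lysis.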
# [2] = qHTS assay to identify small molecule agonists of H2AX - cell viability counter screen (AID 1224847; calls by dose curve; note: nearly all actives have a fitted effect of over 30% in size; note: potency is the fitted concentration of half-maximal effect; for activity change, negative = cytotoxicity: top concentration of the series differs between compounds)
# Outline: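 Quantitative HTS viability measurement: CHO-K1 wild-type cells in serum (10% FBS) medium, short 3 hr drug exposure at 37C with 0.76% DMSO, CellTiter-Glo luminescent detection.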
# [3] = qHTS RealTime-Glo MT Cell Viability Assay in HepG2 cells - 24 hour (AID 1224867); note: nearly all actives have a fitted effect of over 50% in size
# Outline: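 Cell number in HepG2 cultures estimated from NanoLuc luminescence generated by metabolic reduction of a prosubstrate by living cells. The homogeneous, nonlytic format allowed repeated reads at 0, 8, 16, 24, 32 and 40 h of compound exposure.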
# [4] = qHTS RealTime-Glo MT Cell Viability Assay in HEK293 cells - 32 hour (AID 1224868); note: nearly all actives have a fitted effect of over 50% in size; note: potency is the fitted concentration of half-maximal effect; for activity change, negative = cytotoxic: top concentration of the series differs between compounds
# Outline: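 Homogeneous bioluminescent viability format in HEK293 cells (600 cells/well). Following 5 h at 37 C/5% CO2, 23 nL compound was pintooled; the signal was measured repeatedly during 40 h incubation.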
# [5] = A CellTox Green Cytotoxicity Assay to monitor cytotoxicity in HEK293 cells - 0 hour (AID 1224869); note: nearly all actives have a fitted effect of over 50% in size
# Outline: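 Fluorescence from a DNA-binding dye excluded by viable cells was measured repeatedly in the same HEK293 wells (600 cells/well) during continuous compound exposure at 37 C. Each assay gives one read point: 0, 8, 16, 24, 32 or 40 h.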
# [6] = qHTS assay to identify small molecule agonists of the hypoxia (HIF-1) signaling pathway - cell viability counter screen (AID 1224844; calls by dose curve; note: nearly all actives have a fitted effect of over 50% in size)
# Outline: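 Cytotoxicity measured by CellTiter-Glo ATP luminescence in the wells also read for beta-lactamase signal. Cells were HRE-bla ME-180 (2,000/well, 0.5% dialyzed FBS), exposed to compounds for 17 h at 37C.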
# [7] = qHTS assay to identify small molecule agonists of the hypoxia (HIF-1) signaling pathway (AID 1224846; active = well fitted activation curve with a large enough effect in the signal ratio in the repeat runs, not every such curve was filed as active; the % refers to the signal ratio)
# Outline: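 Compounds added to ME-180 cells carrying hypoxia-response-element beta-lactamase reporter (0.5% dialyzed FBS, 5 h preplating), 17 h at 37C; agonist activity detected by CCF4-AM B/G FRET read-out.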
# [8] = qHTS assay to identify small molecule antagonists of the estrogen related receptor (ERR) signaling pathway from Tox21 library (AID 1224848); note: nearly all actives have a fitted effect of over 50% in size; note: potency is the fitted concentration of half-maximal effect
# Outline: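 Luciferase luminescence (ONE-Glo, 30 min room temperature) was the read-out. Cells of the NTP-supplied ERR line, 2,000 per well, were given 6 h at 37 C before compound addition in DMSO and 18 h exposure at 37 C.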
# [9] = qHTS assay to identify small molecule agonists of the estrogen related receptor (ERR) signaling pathway from Tox21 library (AID 1224849; calls by dose curve; note: nearly all actives have a fitted effect of over 15% in size); settings: ERR reporter cell line, ONE-Glo luciferase, 18 h; at 92.4 µM (top of the series) unless noted
# Outline: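 Luminescent agonist read-out (One-Glo, 30-minute room-temperature incubation) following 18-hour compound treatment at 37 C of the ERR cell line, which had been plated 6 hours before dosing.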
compound,measurement,setting,value
O=C1C(CCS(=O)c2ccccc2)C(=O)N(c2ccccc2)N1c1ccccc1 (configuration not stated),outcome,[1],inactive
same,Potency,[2],inactive
same,outcome,[3],inactive
same,Potency,[4],inactive
same,Potency,[5],inactive
Cn1ccc2cc3c(cc21)CCN3C(=O)Nc1cccnc1,"activity change, negative = cytotoxicity",[6],-7.99% [at 15.8 µM]
same,activation,[7],-0.619% [at 15.8 µM]
same,"activity change, negative = cytotoxicity",[3],-2.41% [at 15.8 µM]
same,"activity change, negative = cytotoxic",[4],-7.77% [at 15.8 µM]
same,cytotoxicity,[5],-3.51% [at 15.8 µM]
Cc1nccn1CC1CCc2c(c3ccccc3n2C)C1=O (configuration not stated),Potency,[6],inactive
same,outcome,[1],inactive
same,Potency,[2],inactive
same,outcome,[3],inactive
same,Potency,[4],inactive
same,Potency,[5],inactive
C=C(C)C(=O)NCCCN(C)C,outcome,[1],inactive
same,outcome,[7],inactive
same,Potency,[2],inactive
same,outcome,[3],inactive
same,Potency,[4],inactive
same,Potency,[5],inactive
O=C(O)Cc1cc(I)c(Oc2cc(I)c(O)c(I)c2)c(I)c1,Potency,[2],inactive
same,outcome,[3],inactive
same,Potency,[4],inactive
same,Potency,[5],inactive
O=C(O)/C=C/c1ccc(Cn2ccnc2)cc1,Potency,[6],inactive
same,outcome,[1],inactive
same,Potency,[2],inactive
same,outcome,[3],inactive
same,Potency,[4],inactive
same,Potency,[5],inactive
CC(=O)N[C@@H](CCC(N)=O)C(=O)O,outcome,[1],inactive
same,outcome,[7],inactive
same,Potency,[4],inactive
same,Potency,[5],inactive
OCC(O)[C@@H](O)[C@H](O)[C@H](O)CO[C@H]1O[C@H](CO)[C@@H](O)[C@H](O)[C@H]1O (some centres not stated),outcome,[1],inactive
same,outcome,[7],inactive
same,Potency,[2],inactive
same,outcome,[3],inactive
same,Potency,[4],inactive
same,Potency,[5],inactive
c1ccc(SCCSc2ccccc2)cc1,outcome,[1],inactive
same,outcome,[7],inactive
same,Potency,[2],inactive
same,Potency,[8],inactive
same,"activity change, positive = activation",[9],69.4% (active)
same,outcome,[3],inactive
same,Potency,[4],inactive
same,Potency,[5],inactive
Nc1[nH]c(=O)ncc1F,Potency,[6],inactive
same,outcome,[1],inactive
same,Potency,[2],inactive
same,Potency,[8],inactive
same,"activity change, positive = activation",[9],-0.92% [at 42.5 µM]
same,outcome,[3],inactive
same,Potency,[4],inactive
same,Potency,[5],inactive
Oc1ccc2c(c1)OC[C@@H](N1CCC(O)(c3ccc(F)cc3)CC1)[C@H]2O,outcome,[1],inactive
same,outcome,[7],inactive
same,Potency,[2],inactive
same,Potency,[8],inactive
same,"activity change, positive = activation",[9],111% [at 42.5 µM] (active)
same,outcome,[3],inactive
same,Potency,[4],inactive
same,Potency,[5],inactive
CC/C=C\CCCCO,Potency,[6],inactive
same,outcome,[1],inactive
same,outcome,[7],inactive
same,Potency,[4],inactive
same,Potency,[5],inactive
CN(C)C(=O)Nc1ccccc1,outcome,[1],inactive
same,outcome,[7],inactive
same,Potency,[2],inactive
same,Potency,[8],inactive
same,"activity change, positive = activation",[9],3.55%
same,outcome,[3],inactive
same,Potency,[4],inactive
same,Potency,[5],inactive
CCCCCCCCN(C)CCCCCCCC,outcome,[1],inactive
same,outcome,[7],inactive
same,Potency,[2],inactive
same,Potency,[8],inactive
same,"activity change, positive = activation",[9],18.3%
same,outcome,[3],inactive
same,Potency,[4],inactive
same,Potency,[5],inactive
Nc1ncnc2c1ncn2Cc1c(F)cccc1Cl,outcome,[1],inactive
same,outcome,[7],inactive
same,Potency,[2],inactive
same,Potency,[8],inactive
same,"activity change, positive = activation",[9],0.331% [at 42.5 µM]
same,outcome,[3],inactive
same,Potency,[4],inactive
CC(C)(O)C(=O)c1ccc(OCCO)cc1,outcome,[1],inactive
same,outcome,[7],inactive
same,outcome,[3],inactive
same,Potency,[4],inactive
same,Potency,[5],inactive
COc1ccc(NC(C)=O)cc1,outcome,[1],inactive
same,outcome,[7],inactive
same,Potency,[2],inactive
same,outcome,[3],inactive
same,Potency,[4],inactive
same,Potency,[5],inactive
CCN(CC)C(=O)c1ccc(O)c(OC)c1,Potency,[6],inactive
same,outcome,[1],inactive
same,Potency,[2],inactive
same,outcome,[3],inactive
same,Potency,[4],inactive
same,Potency,[5],inactive
C[C@H](O)C(=O)Nc1c(I)c(C(=O)NC(CO)CO)c(I)c(C(=O)NC(CO)CO)c1I,Potency,[6],inactive
same,outcome,[1],inactive
same,Potency,[2],inactive
same,outcome,[3],inactive
same,Potency,[4],inactive
same,Potency,[5],inactive
CCCCCCCCCCCCI,outcome,[1],inactive
same,outcome,[7],inactive
same,Potency,[4],inactive
same,Potency,[5],inactive
CSc1nc(NC2CC2)nc(NC(C)(C)C)n1,outcome,[1],inactive
same,outcome,[7],inactive
same,Potency,[2],inactive
same,outcome,[3],inactive
same,Potency,[4],24.5 µM (active)
same,Potency,[5],inactive
C(=C(c1ccccc1)c1ccccc1)c1ccccc1,outcome,[1],inactive
same,outcome,[7],inactive
same,Potency,[2],80 µM (active)
same,outcome,[3],inactive
same,Potency,[4],inactive
same,Potency,[5],inactive
OC1OC[C@@H](O)[C@H](O)[C@H]1O (some centres not stated),outcome,[1],inactive
same,outcome,[7],inactive
same,Potency,[2],inactive
same,outcome,[3],inactive
same,Potency,[4],inactive
same,Potency,[5],inactive
CCN1CCN(c2cc3c(cc2F)c(=O)c(C(=O)O)cn3C2CC2)CC1,Potency,[6],inactive
same,outcome,[1],inactive
same,Potency,[2],inactive
same,outcome,[3],inactive
same,Potency,[4],inactive
same,Potency,[5],inactive
CN1[C@@H]2CC[C@H]1CC(NC(=O)n1c(=O)[nH]c3ccccc31)C2 (some centres not stated),outcome,[1],inactive
same,outcome,[7],inactive
same,Potency,[2],inactive
same,Potency,[8],inactive
same,"activity change, positive = activation",[9],7.7% [at 42.5 µM]
same,outcome,[3],inactive
same,Potency,[4],inactive
same,Potency,[5],inactive
Nc1ccc2cc(S(=O)(=O)O)ccc2c1,outcome,[7],inactive
same,outcome,[3],inactive
same,Potency,[4],inactive
same,Potency,[5],inactive
CN(C)CCn1nnnc1SCC1=C(C(=O)O)N2C(=O)[C@@H](NC(=O)Cc3csc(N)n3)[C@H]2SC1,Potency,[6],inactive
same,outcome,[1],inactive
same,Potency,[2],inactive
same,outcome,[3],inactive
same,Potency,[4],inactive
same,Potency,[5],inactive
Cc1c(C)n(CCN(C)C)c2ccc(C(=O)OCCN(C)C)cc12,outcome,[1],inactive
same,Potency,[2],inactive
same,Potency,[8],inactive
same,"activity change, positive = activation",[9],-20.1% [at 42.5 µM]
same,outcome,[3],inactive
same,Potency,[5],inactive
CCn1c(=O)c2c(nc(/C=C/c3ccc(OC)c(OC)c3)n2C)n(CC)c1=O,outcome,[1],inactive
same,outcome,[7],inactive
same,Potency,[2],inactive
same,Potency,[8],21.1 µM (active)
same,"activity change, positive = activation",[9],-35.7% [at 42.5 µM]
same,outcome,[3],inactive
same,Potency,[4],1.69 µM (active)
same,Potency,[5],inactive
